From PubChem BioAssay
Inconclusive results are not listed. Active and inactive are the calls of the source.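 Rule for the calls, unless noted: active = inhibition over a set limit, the all-compound mean plus 3 SD, in both replicate runs; inconclusive = over that limit in just one replicate run; inactive = at or under that limit in both runs.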

Key:
[1] = Her2 expression decrease, cell viability multiplex – SKBR3 breast tumor cells, AlphaScreen, ATP viability, primary screen (AID 461;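 active = Her2 level under about 52% in both replicate screens, with viability over 70% of control, limit read from the data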;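 for Her2 level: lower value means less Her2 protein in the cells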;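 for viability: percent of carrier control wells set as 100% viability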); details: SKBR3 Her2 protein level, 18-24 h, measured here: SKBR3 viability, ATP luminescence, at 10 µM
[2] = target: Receptor tyrosine-protein kinase erbB-2 (Homo sapiens) (UniProt P04626); experiment: as above; details: 18-24 h, at 10 µM, stronger effect = lower value
[3] = reduced viability of SK-BR-3 breast cancer cells – cell-based, 24 h, human, pilot screen (AID 572;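 active = viability at or below 10% of carrier control in both of two separate runs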;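 note: compound exposure lasted between 18 and 24 h rather than exactly 24 h; 100% = carrier-treated control wells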); details: SK-BR-3 viability, CellTiter-Glo luminescence, at 10 µM, stronger effect = lower value
[4] = HUVEC growth inhibition – cell-based, human, primary screen (AID 575;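 active = viability at or below 30% in both replicate assays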;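 note: 100% = median of untreated cell wells with 0.1% DMSO on each plate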); details: HUVEC proliferation, CellTiter-Glo luminescence, 72 h; at 10 µM; stronger effect = lower value
[5] = H69AR cell proliferation blockers – human, duplicate replicates, primary screen (AID 580;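 active = viability at or under a set limit in both replicates, limit being median viability minus 3 SD, cut at about 48% in these data, passing the limit was not always enough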;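 note: 100% = mean luminescence of untreated wells and 0% = no signal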); details: H69AR lung tumor cells viability, ATP luminescence, 72 h; at 10 µM; stronger effect = lower value
[6] = MRP1 drug-resistance reversers in H69AR cells – cell-based, doxorubicin co-treatment, pilot screen (AID 601;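 active = viability loss from added drug above about 55%, and viability with drug at most 40%, in both replicates, limit read from the data, passing the limit was not always enough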); details: CellTiter-Glo, 72 h, at 10 µM; for differential viability (reversal): stronger effect = higher value
[7] = yeast transport mutant growth inhibition pilot in 384-well plates, post-Golgi transport modulator project (AID 636; in the data active = inhibition above about 31%); details: absorbance 615 nm, about 18 h, stronger effect = higher value
[8] = growth suppression of yeast trafficking mutant, preliminary HTS, modulators of trafficking downstream of Golgi apparatus project, 1536-format plate, OD 615 nm (AID 637; in the data active = inhibition above about 30%); details: yeast transport mutant growth, absorbance 615 nm, 18 h; stronger effect = higher value
[9] = S. cerevisiae growth inhibition in permissive medium (OD615), pilot counter-assay for S. cerevisiae lifespan shortening project, permissive growth control (AID 705;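 active = growth inhibition above 25% in both replicates, a cutoff set 3 SD above the mean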); details: OD615, 24 h, at 10 µM, stronger effect = higher value
[10] = S. cerevisiae growth inhibition in restrictive medium, OD615, pilot screen, restrictive growth control, yeast lifespan reduction project (AID 706;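 active = growth inhibition above a set limit, 3 SD over mean compound inhibition, in both replicates, cut at about 43% in these data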;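 note: modified DeaD lifespan yeast strain shifted to restrictive glucose medium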); details: OD615, 48 h, at 10 µM, stronger effect = higher value
[11] = doxorubicin toxicity protection in MRP-1 cells – H69AR cells, CellTiter-Glo, duplicate, MRP-1 activator project, pilot screen (AID 807;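 active = viability increase at or above a cutoff of the median across tested compounds plus 3 SD, cut at about 8.5% in these data, passing the limit was not always enough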;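 note: compound pretreatment 18-22 h then 72 h combined with doxorubicin; 0% = doxorubicin alone and 100% = vehicle without doxorubicin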); details: H69AR viability with doxorubicin, CellTiter-Glo luminescence; at 10 µM; stronger effect = higher value
[12] = viability of PTEN-null HCT116 cells – cell-based, HCT116 clonal line, CellTiter-Glo, pilot screen (AID 824;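 active = viability at or below 27.92% in each of two runs, the all-compound median minus 4 SD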;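 note: 0% = 20 µM Hyamine control and 100% = vehicle cell control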); details: HCT116 PTEN-deleted viability, 60 h, at 10 µM, stronger effect = lower value
[13] = RAM pathway blockade in budding yeast – dse1pr::URA3 reporter, 5-FOA selection, pilot screen (AID 869);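 note: 0% = DMSO wells with no growth and 100% = 10 µM 1-NA-PP1 with full growth; RAM network block rescues cells from 5-FOA so hits raise OD615 growth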; details: S. cerevisiae dse1pr::URA3 5-FOA growth, OD615, 2 d; at 10 µM; stronger effect = higher value; strain carries analog-sensitive mutant Cbk1 kinase
[14] = RAM signaling pathway blockade in yeast – S. cerevisiae, Pdr1DBD-CYC8 efflux-inhibited sensitized strain, primary screen (AID 1298;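 active = RAM network inhibition above 8.4% in each of two replicates, 3 SD over the compound average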;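 note: 0% = DMSO untreated cells without growth and 100% = 10 µM 1-NA-PP1 full growth; higher means more yeast growth rescued from 5-FOA killing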); details: S. cerevisiae cbk1-as DSE1-URA3 strain, 5-FOA growth OD615, 2 d; at 50 µM; stronger effect = higher value
[15] = viability of HCT116 without oncogenic beta-catenin – human colon tumor cells, pilot screen (AID 823;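 active = cell viability at or below a set limit in both duplicate runs, the limit being the all-compound median minus 4 SD, cut at about 23% in these data, passing the limit was not always enough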;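 note: 0% = wells killed by 20 µM Hyamine and 100% = untreated DMSO cell wells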); details: HCT116 beta-catenin knockout viability, CellTiter-Glo, 60 h; at 10 µM; stronger effect = lower value
[16] = H69AR cells + 2 uM doxorubicin, measured here: viability with 2 uM doxorubicin, stronger effect = lower value
[17] = H69AR cells, compound alone cytotoxicity

Chain of Receptor tyrosine-protein kinase erbB-2 (Homo sapiens) (P04626 whole entry, looked up): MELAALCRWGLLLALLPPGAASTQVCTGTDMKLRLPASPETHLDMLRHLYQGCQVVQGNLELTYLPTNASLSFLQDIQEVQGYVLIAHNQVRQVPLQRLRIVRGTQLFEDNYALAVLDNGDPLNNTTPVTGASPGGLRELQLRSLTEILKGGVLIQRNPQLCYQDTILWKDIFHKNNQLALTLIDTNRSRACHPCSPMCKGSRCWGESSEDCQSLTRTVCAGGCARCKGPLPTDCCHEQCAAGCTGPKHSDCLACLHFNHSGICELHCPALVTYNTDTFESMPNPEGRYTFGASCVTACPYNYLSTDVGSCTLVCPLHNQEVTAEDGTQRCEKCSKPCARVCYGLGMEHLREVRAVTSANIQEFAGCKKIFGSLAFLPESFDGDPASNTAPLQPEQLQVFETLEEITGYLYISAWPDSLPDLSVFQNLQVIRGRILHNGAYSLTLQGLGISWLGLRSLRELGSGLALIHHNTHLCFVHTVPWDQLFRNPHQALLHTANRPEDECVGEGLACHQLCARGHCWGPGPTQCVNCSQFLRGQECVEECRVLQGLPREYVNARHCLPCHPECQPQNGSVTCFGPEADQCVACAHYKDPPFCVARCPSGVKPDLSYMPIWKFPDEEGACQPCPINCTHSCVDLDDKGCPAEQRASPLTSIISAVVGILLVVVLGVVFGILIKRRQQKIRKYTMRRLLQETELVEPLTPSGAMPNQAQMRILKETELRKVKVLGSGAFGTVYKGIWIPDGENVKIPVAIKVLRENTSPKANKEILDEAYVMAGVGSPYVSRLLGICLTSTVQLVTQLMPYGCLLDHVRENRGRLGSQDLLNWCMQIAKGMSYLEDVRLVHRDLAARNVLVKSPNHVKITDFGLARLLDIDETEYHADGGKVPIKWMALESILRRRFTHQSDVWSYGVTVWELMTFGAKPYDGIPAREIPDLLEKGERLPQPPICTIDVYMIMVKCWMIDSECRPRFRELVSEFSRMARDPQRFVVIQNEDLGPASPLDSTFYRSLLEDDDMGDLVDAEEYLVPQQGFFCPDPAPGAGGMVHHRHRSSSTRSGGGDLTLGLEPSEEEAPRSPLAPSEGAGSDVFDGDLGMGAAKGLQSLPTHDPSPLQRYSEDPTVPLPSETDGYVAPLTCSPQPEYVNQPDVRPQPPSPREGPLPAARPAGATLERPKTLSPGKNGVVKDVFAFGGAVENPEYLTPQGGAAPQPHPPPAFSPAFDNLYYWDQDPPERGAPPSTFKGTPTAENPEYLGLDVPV

CCOc1ccc(-c2nnc(N(CC)C(=O)C3CCC3)s2)cc1
83.7%: viability [6, 17]
78.3%: viability [6, 16]
inactive: Her2 level [2] 72% | viability [3] 87.5% | viability [4] 98.5% | viability [5] 83.7% | differential viability (reversal) ([6]; H69AR cells + 2 uM doxorubicin) 5.45% | inhibition [7] -4.21% | inhibition [8] -3.97% | growth inhibition [9] -4.38% | growth inhibition [10] 7.03% | viability increase [11] -1.68% | viability [12] 84.6% | inhibition [13] 0.825% | RAM network inhibition [14] 0.26%
87.5%: viability [1]

CCOC(=O)c1cc2c(=O)n3ccccc3nc2n(CC2CCCO2)c1=NC(C)=O (centres undefined)
99%: viability [1]
inactive: Her2 level [2] 95.5% | viability [3] 99% | viability [4] 102% | viability [5] 81.1% | inhibition [7] -6.71% | inhibition [8] -2.22% | growth inhibition [9] -22.2% | growth inhibition [10] -17.4% | viability increase [11] 0.08% | viability [15] 97.6% | viability [12] 93.8% | inhibition [13] 0.525% | RAM network inhibition [14] 3.93%

COC(=O)c1cn(NC(=O)c2cccnc2)c(=O)c2ccccc12
100%: viability [6, 16]
inactive: Her2 level [2] 84% | viability [3] 88% | viability [4] 101% | viability [5] 103% | differential viability (reversal) ([6]; H69AR cells + 2 uM doxorubicin) 2.79% | inhibition [7] -7.26% | inhibition [8] 1.11% | growth inhibition [9] -2.23% | growth inhibition [10] 0.94% | viability [15] 101% | viability [12] 99% | inhibition [13] 0.92% | RAM network inhibition [14] 5.05%
88%: viability [1]
103%: viability [6, 17]

CCN1CCN(c2ncnc3c2cnn3-c2ccc(C)cc2C)CC1
85.5%: viability [1]
inactive: Her2 level [2] 96% | viability [3] 85.5% | viability [4] 99.8% | viability [5] 73.7% | inhibition [7] -6.4% | inhibition [8] 7.7% | growth inhibition [9] -5.99% | growth inhibition [10] -11% | viability increase [11] -6.88% | viability [15] 85.1% | viability [12] 81.6% | inhibition [13] 0.395% | RAM network inhibition [14] 0.63%

COc1ccc(-c2nnc3sc(C(C)N4C(=O)c5ccccc5C4=O)nn23)cc1 (centres undefined)
90.9%: viability [6, 17]
101%: viability [6, 16]
inactive: Her2 level [2] 111% | viability [3] 84% | viability [4] 96.8% | viability [5] 90.9% | differential viability (reversal) ([6]; H69AR cells + 2 uM doxorubicin) -9.99% | inhibition [7] 2.13% | inhibition [8] -2.67% | viability increase [11] -2.35% | viability [15] 101% | viability [12] 96.5% | inhibition [13] 1.46% | RAM network inhibition [14] -1.51%
84%: viability [1]
active: growth inhibition [10] 53.1%

Cc1cc(C)c2c(=O)n(CC(=O)N3CCC(Cc4ccccc4)CC3)sc2n1
10.3%: viability [6, 16]
inactive: Her2 level [2] 84% | viability [3] 108% | viability [4] 77% | differential viability (reversal) ([6]; H69AR cells + 2 uM doxorubicin) -6.3% | inhibition [7] -6.53% | inhibition [8] -2.17% | viability increase [11] -6.66% | viability [12] 68.7% | inhibition [13] 1.6% | RAM network inhibition [14] 3.67%
3.96%: viability [6, 17]
108%: viability [1]
active: viability [5] 3.96% | growth inhibition [9] 73% | growth inhibition [10] 89.2%

Cc1c(C(=O)Nc2nnc(C(F)(F)F)s2)oc2ccccc12
91.5%: viability [1]
84.8%: viability [6, 17]
93.1%: viability [6, 16]
inactive: Her2 level [2] 81.5% | viability [3] 91.5% | viability [4] 51% | viability [5] 84.8% | differential viability (reversal) ([6]; H69AR cells + 2 uM doxorubicin) -8.24% | inhibition [7] -6% | inhibition [8] -3.33% | growth inhibition [9] -4.23% | growth inhibition [10] 13.6% | viability [12] 65.5% | inhibition [13] 2.56% | RAM network inhibition [14] 4.2%

Cc1noc(/C=C/N(C)C)c1S(=O)(=O)N1CCCC(C(=O)NC2CCCCC2)C1 (centres undefined)
99%: viability [1]
inactive: Her2 level [2] 99.5% | viability [3] 99% | viability [4] 75.7% | viability [5] 88.6% | differential viability (reversal) ([6]; H69AR cells + 2 uM doxorubicin) -16.5% | inhibition [7] -3.07% | inhibition [8] -3.5% | growth inhibition [9] 2.12% | growth inhibition [10] -9.03% | viability [15] 93% | viability [12] 88.4% | inhibition [13] 0.78% | RAM network inhibition [14] 5.71%
88.6%: viability [6, 17]
105%: viability [6, 16]

CCN(CC)c1ccc2cc(-c3nc4ccccc4[nH]3)c(=O)oc2c1
inactive: Her2 level [2] 101% | viability [3] 88% | differential viability (reversal) ([6]; H69AR cells + 2 uM doxorubicin) -0.345% | inhibition [7] 0.13% | inhibition [8] -6.39% | growth inhibition [9] -3.73% | growth inhibition [10] -16.3% | viability increase [11] -7.61% | inhibition [13] -1.12% | RAM network inhibition [14] 0.92%
active: viability [4] 20.9% | viability [5] 3.43%
88%: viability [1]
3.78%: viability [6, 16]
3.43%: viability [6, 17]

CN1C(=O)C(O)(CC(=O)c2ccccc2O)c2cc(Br)ccc21 (centres undefined)
active: viability [5] 27%
103%: viability [1]
27%: viability [6, 17]
inactive: Her2 level [2] 85.5% | viability [3] 103% | viability [4] 45.5% | differential viability (reversal) ([6]; H69AR cells + 2 uM doxorubicin) -24.3% | inhibition [7] -4.53% | inhibition [8] 4% | growth inhibition [9] -2.37% | growth inhibition [10] 18% | viability increase [11] -6.06% | inhibition [13] -0.67% | RAM network inhibition [14] -2.32%
51.3%: viability [6, 16]

CNC(=O)c1ccsc1NC(=O)CN1C(=O)CCC1=O
80.5%: viability [6, 16]
inactive: Her2 level [2] 94% | viability [3] 90% | viability [4] 96.8% | differential viability (reversal) ([6]; H69AR cells + 2 uM doxorubicin) -22.5% | inhibition [7] -3.47% | inhibition [8] -0.67% | growth inhibition [9] -11.5% | growth inhibition [10] 0.46% | viability increase [11] -6.24% | viability [15] 104% | viability [12] 98.9% | inhibition [13] 1.65% | RAM network inhibition [14] 1.73%
90%: viability [1]
58%: viability [6, 17]
